From PubChem BioAssay (Tox21)
Records with an inconclusive call do not appear. Where a call stands in place of a potency, no number is given. A number with no mark means an inactive call. Active and inactive are the calls of the source. Unless noted, calls follow the shape of the dose curve; as a rule, active = well fitted curve in the direction sought with a large enough effect in the repeat runs; inconclusive = weak or mixed curves; inactive = no such curve, though single readings can be large; an effect the other way counts as inactive or inconclusive.

Target: Aryl hydrocarbon receptor (Homo sapiens) (UniProt P35869)
Sequence (P35869 whole entry, looked up): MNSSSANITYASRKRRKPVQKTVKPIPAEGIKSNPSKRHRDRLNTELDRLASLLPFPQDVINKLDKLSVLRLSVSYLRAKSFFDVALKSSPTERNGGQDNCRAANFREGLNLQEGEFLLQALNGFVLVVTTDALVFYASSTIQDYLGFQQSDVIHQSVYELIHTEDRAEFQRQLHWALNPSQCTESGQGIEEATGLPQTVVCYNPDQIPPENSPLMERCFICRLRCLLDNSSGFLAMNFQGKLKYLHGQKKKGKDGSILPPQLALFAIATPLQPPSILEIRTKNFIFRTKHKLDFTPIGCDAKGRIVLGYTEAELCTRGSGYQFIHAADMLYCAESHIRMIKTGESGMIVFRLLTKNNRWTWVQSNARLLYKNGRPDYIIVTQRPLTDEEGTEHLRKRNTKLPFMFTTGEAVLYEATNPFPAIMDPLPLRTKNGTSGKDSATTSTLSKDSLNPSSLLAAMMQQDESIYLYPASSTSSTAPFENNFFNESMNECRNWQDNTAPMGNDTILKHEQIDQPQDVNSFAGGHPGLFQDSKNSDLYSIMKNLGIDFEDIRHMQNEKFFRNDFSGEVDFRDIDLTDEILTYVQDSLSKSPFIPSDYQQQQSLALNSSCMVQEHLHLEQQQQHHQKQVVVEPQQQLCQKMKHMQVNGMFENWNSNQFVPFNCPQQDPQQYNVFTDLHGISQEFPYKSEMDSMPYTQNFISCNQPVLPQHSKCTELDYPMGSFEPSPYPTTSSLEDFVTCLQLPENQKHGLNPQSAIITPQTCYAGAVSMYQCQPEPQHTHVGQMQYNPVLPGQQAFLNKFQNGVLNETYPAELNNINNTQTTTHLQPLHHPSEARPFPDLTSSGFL
Assay: qHTS assay to identify small molecule that activate the aryl hydrocarbon receptor (AhR) signaling pathway (AID 743085);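 also: HG2L7.5c1 human HepG2 liver cells with stably integrated DRE-driven firefly reporter; nearly all actives have a fitted effect of over 15% in size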
Details: HepG2 AhR-luc (HG2L7.5c1), luciferase, 24 h; series mostly up to 70.3 µM
How it was run: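 AhR agonist activity is inferred from enhanced light output of a DRE-controlled firefly luciferase reporter in HepG2 cells, measured with ONE-Glo following 24 h treatment at 37C.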
For `O=C(O)c1ccccc1C(=O)Nc1ccc(S(=O)(=O)Nc2nccs2)cc1`, the Potency was “inactive”.
With `C[C@H](CCC(=O)NCC(=O)O)[C@H]1CC[C@H]2[C@@H]3[C@H](O)C[C@@H]4C[C@H](O)CC[C@]4(C)[C@H]3C[C@H](O)[C@]12C` the Potency was “inactive”.
In the case of `BrC/C=C/CBr`, the Potency is reported as “inactive”.
With `Cc1nc(C)nc(N2C[C@@H](C)N(c3ccnc([C@@H](C)O)n3)[C@@H](C)C2)n1` the Potency was “inactive”.
In the case of `Nc1cc(S(=O)(=O)O)ccc1S(=O)(=O)O`, the Potency is reported as “inactive”.
In the case of `CCC(=O)c1ccc(O)cc1`, the Potency is reported as “inactive”.
For `CCOC(=O)CC(CC(=O)OCC)(OC(C)=O)C(=O)OCC`, the Potency was “inactive”.
For `CCCCCCCCCCCCCCCC(=O)NCCO`, the Potency was “inactive”.
In the case of `NS(=O)(=O)c1ccccc1OC(F)(F)F`, the Potency is reported as “inactive”.
In the case of `CC(C)COC(=O)CC(C(=O)OCC(C)C)S(=O)(=O)O` (centres undefined), the Potency is reported as “inactive”.
For `NS(=O)(=O)c1ccc(Cl)c(S(N)(=O)=O)c1`, the Potency was “inactive”.
For `CO[Si](CCCS)(OC)OC`, the Potency was “inactive”.
With `COC(/C=C(\C)CCC=C(C)C)OC` the Potency was “inactive”.
With `Cc1ccccc1OCC1CO1` (centres undefined) the Potency was “inactive”.
For `O=c1cc(O)c(Cl)c[nH]1`, the Potency was “inactive”.
For `CCN(CCC#N)c1ccccc1`, the Potency was “inactive”.
In the case of `CCCCCCCC[Si](OCC)(OCC)OCC`, the Potency is reported as “inactive”.
With `Nc1ccc(S(=O)(=O)NC(=O)c2ccccc2)cc1` the Potency was “inactive”.
With `CC(=O)Nc1ncc([N+](=O)[O-])s1` the Potency was “inactive”.
In the case of `CCC(=O)OCCC(C)CCC=C(C)C` (centres undefined), the Potency is reported as “inactive”.
`C=CCCCCCCCCCCC` gave an activation of -0.125% [at 8.47 µM].
In the case of `CN(C1CCCCC1)S(=O)(=O)c1ccccc1N`, the Potency is reported as “inactive”.
With `NCCc1ccn[nH]1` the Potency was “inactive”.
For `CCCCCCCCCCC`, the Potency was “inactive”.
With `COC(=O)CCC(=O)O` the Potency was “inactive”.
With `Cc1oc(=O)oc1CN1CCN(c2cc3c(cc2F)c(=O)c(C(=O)O)c2n3C(C)S2)CC1` (centres undefined) the Potency was “inactive”.
For `CC1CCC(C(C)(C)S)C(=O)C1` (centres undefined), the Potency was “inactive”.
With `CCCCCCCCCOCC1CO1` (centres undefined) the Potency was “inactive”.
In the case of `C1=CCC(c2ccccc2)CC1` (centres undefined), the Potency is reported as “inactive”.
With `CC(C)CCCC(C)CC=O` (centres undefined) the Potency was “inactive”.
For `Oc1ccccc1Cc1ccccc1O`, the Potency was “inactive”.
With `C=COCCOCCOC=C` the Potency was “inactive”.
For `C=CCOCC(O)CCl` (centres undefined), the Potency was “inactive”.
In the case of `CCCCCC(=O)OCC`, the Potency is reported as “inactive”.
With `CCCCCCCCCCCCC` the Potency was “inactive”.
With `Cc1cccc(C(=O)O)c1[N+](=O)[O-]` the Potency was “inactive”.
With `C=C(C)C(=O)OC1CC(C)CC(C)(C)C1` (centres undefined) the Potency was “inactive”.
For `CCCOCCOCCOCCO`, the Potency was “inactive”.

Test system: not listed separately
Assay: qHTS assay to identify small molecule that activate the aryl hydrocarbon receptor (AhR) signaling pathway - cell viability counter screen (AID 743086);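 also: HepG2 liver cells carrying the AhR DRE luciferase reporter; nearly all actives have a fitted effect of over 45% in size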
Details: HepG2-AhR-luc viability, CellTiter-Fluor, 24 h; series mostly up to 70.3 µM
How it was run: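 HepG2-AhR-luc (HG2L7.5c1) cells, 4000/well, treated 24 h at 37 C with compound; viability measured as CellTiter-Fluor fluorescence after 30 min in the same wells as the luciferase read.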
For `O=C(O)c1ccccc1C(=O)Nc1ccc(S(=O)(=O)Nc2nccs2)cc1`, the Potency was “inactive”.
In the case of `C[C@H](CCC(=O)NCC(=O)O)[C@H]1CC[C@H]2[C@@H]3[C@H](O)C[C@@H]4C[C@H](O)CC[C@]4(C)[C@H]3C[C@H](O)[C@]12C`, the Potency is reported as “inactive”.
With `BrC/C=C/CBr` the Potency was “inactive”.
In the case of `Cc1nc(C)nc(N2C[C@@H](C)N(c3ccnc([C@@H](C)O)n3)[C@@H](C)C2)n1`, the Potency is reported as “inactive”.
For `Nc1cc(S(=O)(=O)O)ccc1S(=O)(=O)O`, the Potency was “inactive”.
With `CCC(=O)c1ccc(O)cc1` the Potency was “inactive”.
For `CCOC(=O)CC(CC(=O)OCC)(OC(C)=O)C(=O)OCC`, the Potency was “inactive”.
With `CCCCCCCCCCCCCCCC(=O)NCCO` the Potency was “inactive”.
With `NS(=O)(=O)c1ccccc1OC(F)(F)F` the Potency was “inactive”.
In the case of `CC(C)COC(=O)CC(C(=O)OCC(C)C)S(=O)(=O)O` (centres undefined), the Potency is reported as “inactive”.
With `NS(=O)(=O)c1ccc(Cl)c(S(N)(=O)=O)c1` the Potency was “inactive”.
With `CO[Si](CCCS)(OC)OC` the Potency was “inactive”.
With `COC(/C=C(\C)CCC=C(C)C)OC` the Potency was “inactive”.
In the case of `Cc1ccccc1OCC1CO1` (centres undefined), the Potency is reported as “inactive”.
With `O=c1cc(O)c(Cl)c[nH]1` the Potency was “inactive”.
With `CCN(CCC#N)c1ccccc1` the Potency was “inactive”.
For `CCCCCCCC[Si](OCC)(OCC)OCC`, the Potency was “inactive”.
With `Nc1ccc(S(=O)(=O)NC(=O)c2ccccc2)cc1` the Potency was “inactive”.
In the case of `CC(=O)Nc1ncc([N+](=O)[O-])s1`, the Potency is reported as “inactive”.
In the case of `CCC(=O)OCCC(C)CCC=C(C)C` (centres undefined), the Potency is reported as “inactive”.
Work on `C=CCCCCCCCCCCC` yielded a viability change, negative = cytotoxic of 0.7% [at 8.47 µM].
In the case of `CN(C1CCCCC1)S(=O)(=O)c1ccccc1N`, the Potency is reported as “inactive”.
With `NCCc1ccn[nH]1` the Potency was “inactive”.
For `CCCCCCCCCCC`, the Potency was “inactive”.
For `COC(=O)CCC(=O)O`, the Potency was “inactive”.
For `Cc1oc(=O)oc1CN1CCN(c2cc3c(cc2F)c(=O)c(C(=O)O)c2n3C(C)S2)CC1` (centres undefined), the Potency was “inactive”.
In the case of `CC1CCC(C(C)(C)S)C(=O)C1` (centres undefined), the Potency is reported as “inactive”.
In the case of `CCCCCCCCCOCC1CO1` (centres undefined), the Potency is reported as “inactive”.
With `C1=CCC(c2ccccc2)CC1` (centres undefined) the Potency was “inactive”.
For `CC(C)CCCC(C)CC=O` (centres undefined), the Potency was “inactive”.
With `Oc1ccccc1Cc1ccccc1O` the Potency was “inactive”.
For `C=COCCOCCOC=C`, the Potency was “inactive”.
For `C=CCOCC(O)CCl` (centres undefined), the Potency was “inactive”.
For `CCCCCC(=O)OCC`, the Potency was “inactive”.
With `CCCCCCCCCCCCC` the Potency was “inactive”.
For `Cc1cccc(C(=O)O)c1[N+](=O)[O-]`, the Potency was “inactive”.
With `C=C(C)C(=O)OC1CC(C)CC(C)(C)C1` (centres undefined) the Potency was “inactive”.
For `CCCOCCOCCOCCO`, the Potency was “inactive”.

Target: Peroxisome proliferator-activated receptor gamma (Homo sapiens) (UniProt P37231)
Sequence (P37231 whole entry, looked up): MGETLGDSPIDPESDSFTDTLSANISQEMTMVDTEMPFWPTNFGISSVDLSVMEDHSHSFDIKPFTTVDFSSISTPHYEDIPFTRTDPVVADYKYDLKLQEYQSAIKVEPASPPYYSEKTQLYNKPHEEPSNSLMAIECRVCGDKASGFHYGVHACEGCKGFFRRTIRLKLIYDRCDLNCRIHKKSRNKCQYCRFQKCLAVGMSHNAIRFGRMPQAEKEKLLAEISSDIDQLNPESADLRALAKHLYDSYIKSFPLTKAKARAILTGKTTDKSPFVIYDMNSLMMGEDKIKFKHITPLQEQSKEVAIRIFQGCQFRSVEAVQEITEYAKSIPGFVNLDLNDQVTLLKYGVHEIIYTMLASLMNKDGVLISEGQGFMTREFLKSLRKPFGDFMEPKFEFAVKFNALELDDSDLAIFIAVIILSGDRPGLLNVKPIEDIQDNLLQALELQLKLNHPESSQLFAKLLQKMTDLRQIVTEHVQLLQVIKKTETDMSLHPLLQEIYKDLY
Assay: qHTS assay to identify small molecule agonists of the peroxisome proliferator-activated receptor gamma (PPARg) signaling pathway (AID 743094; active = well fitted activation curve with a large enough effect in the signal ratio in the repeat runs, not every such curve was filed as active; the % refers to the signal ratio)
Details: HEK293H PPARg-UAS-bla, beta-lactamase FRET ratio, 17 h; series mostly up to 57 µM
How it was run: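 Reporter activation was scored by fluorescence of cleaved LiveBLAzer B/G substrate (1 h, room temperature) in PPARg-bla HEK293H cells previously treated 17 h at 37C with DMSO-dissolved compounds.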
With `O=C(O)c1ccccc1C(=O)Nc1ccc(S(=O)(=O)Nc2nccs2)cc1` the outcome was “inactive”.
With `C[C@H](CCC(=O)NCC(=O)O)[C@H]1CC[C@H]2[C@@H]3[C@H](O)C[C@@H]4C[C@H](O)CC[C@]4(C)[C@H]3C[C@H](O)[C@]12C` the outcome was “inactive”.
In the case of `BrC/C=C/CBr`, the outcome is reported as “inactive”.
With `Cc1nc(C)nc(N2C[C@@H](C)N(c3ccnc([C@@H](C)O)n3)[C@@H](C)C2)n1` the outcome was “inactive”.
For `Nc1cc(S(=O)(=O)O)ccc1S(=O)(=O)O`, the outcome was “inactive”.
With `CCC(=O)c1ccc(O)cc1` the outcome was “inactive”.
For `CCOC(=O)CC(CC(=O)OCC)(OC(C)=O)C(=O)OCC`, the outcome was “inactive”.
In the case of `CCCCCCCCCCCCCCCC(=O)NCCO`, the outcome is reported as “inactive”.
In the case of `NS(=O)(=O)c1ccccc1OC(F)(F)F`, the outcome is reported as “inactive”.
For `CC(C)COC(=O)CC(C(=O)OCC(C)C)S(=O)(=O)O` (centres undefined), the outcome was “inactive”.
In the case of `NS(=O)(=O)c1ccc(Cl)c(S(N)(=O)=O)c1`, the outcome is reported as “inactive”.
With `CO[Si](CCCS)(OC)OC` the outcome was “inactive”.
With `COC(/C=C(\C)CCC=C(C)C)OC` the outcome was “inactive”.
With `Cc1ccccc1OCC1CO1` (centres undefined) the outcome was “inactive”.
In the case of `O=c1cc(O)c(Cl)c[nH]1`, the outcome is reported as “inactive”.
In the case of `CCN(CCC#N)c1ccccc1`, the outcome is reported as “inactive”.
In the case of `CCCCCCCC[Si](OCC)(OCC)OCC`, the outcome is reported as “inactive”.
For `Nc1ccc(S(=O)(=O)NC(=O)c2ccccc2)cc1`, the outcome was “inactive”.
With `CC(=O)Nc1ncc([N+](=O)[O-])s1` the outcome was “inactive”.
For `CCC(=O)OCCC(C)CCC=C(C)C` (centres undefined), the outcome was “inactive”.
In the case of `C=CCCCCCCCCCCC`, the activation is reported as -4.62% [at 7.08 µM].
In the case of `CN(C1CCCCC1)S(=O)(=O)c1ccccc1N`, the outcome is reported as “inactive”.
In the case of `NCCc1ccn[nH]1`, the outcome is reported as “inactive”.
With `CCCCCCCCCCC` the outcome was “inactive”.
For `COC(=O)CCC(=O)O`, the outcome was “inactive”.
With `Cc1oc(=O)oc1CN1CCN(c2cc3c(cc2F)c(=O)c(C(=O)O)c2n3C(C)S2)CC1` (centres undefined) the outcome was “inactive”.
With `CC1CCC(C(C)(C)S)C(=O)C1` (centres undefined) the outcome was “inactive”.
In the case of `CCCCCCCCCOCC1CO1` (centres undefined), the outcome is reported as “inactive”.
In the case of `C1=CCC(c2ccccc2)CC1` (centres undefined), the outcome is reported as “inactive”.
With `CC(C)CCCC(C)CC=O` (centres undefined) the outcome was “inactive”.
With `Oc1ccccc1Cc1ccccc1O` the outcome was “inactive”.
In the case of `C=COCCOCCOC=C`, the outcome is reported as “inactive”.
In the case of `C=CCOCC(O)CCl` (centres undefined), the outcome is reported as “inactive”.
In the case of `CCCCCC(=O)OCC`, the outcome is reported as “inactive”.
For `CCCCCCCCCCCCC`, the outcome was “inactive”.
For `Cc1cccc(C(=O)O)c1[N+](=O)[O-]`, the outcome was “inactive”.
In the case of `C=C(C)C(=O)OC1CC(C)CC(C)(C)C1` (centres undefined), the outcome is reported as “inactive”.
For `CCCOCCOCCOCCO`, the outcome was “inactive”.
